# Bioassay records (PubChem BioAssay)
# Rows were chosen to be rich in hits. Some 2.8% of all compounds tested hit in one or more screens of this group.
# IDE inh: inhibitors of human insulin-degrading enzyme in cells | inhibition, % at 5.59 µM | HEK cells, FAbetaB cleavage, fluorescence polarization | 0.41% of 320,000 active | AID 434962 | P14735;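 active = percent inhibition above the average of all tested compounds plus 3 SD, set per screening campaign, cut at about 16% in these data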;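 also: IDE supplied by intact live HEK cells; FP after avidin binding of uncleaved biotin substrate so inhibition keeps polarization high; 0% = DMSO wells and 100% = 60 µM reference IDE inhibitor Ii1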
# IDE act: IDE (human) activation, cell-based; P14735; activation, % at 5.96 µM; 0.073% of 340,000 active; HEK cells, FAbeta-B cleavage, fluorescence polarization; 0% vehicle, 100% cell-free pure enzyme wells;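 active = activation above the mean of all tested compounds plus 3 SD, set per screening campaign, cut at about 17% in these data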
# PP5 inh: PP5 (human) phosphatase inhibition; purified PP5c, OMFP substrate fluorescence; inhibition, % at 6.7 µM; 0.18% of 320,000 active; P53041;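 active = inhibition above the campaign's mean inhibition across all tested compounds plus 3 SD, cut at about 9.5% in these data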;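 also: 0% = DMSO only and 100% = 100 µM cantharidin control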
# Exocytosis inh: blocks lytic granule exocytosis; TALL-104 LAMP-1 surface exposure, flow cytometry; cells stimulated with thapsigargin and PMA; inhibition, % at 10 µM; 0.66% of 360,000 active;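 active = inhibition above about 55%, limit read from the data; inconclusive = no clear call, values can overlap the other calls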
# PP1 counter: PP1-alpha (human) inhibition in PP5 counter-screen. P62136. purified PP1alpha, OMFP fluorescence. inhibition, % at 6.7 µM. 0.9% of 320,000 active. AID 2235;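 active = inhibition above the mean inhibition of all tested compounds plus 3 SD, computed separately for each screening campaign, cut at about 15% in these data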
# SKKanGAS inh: SKKanGAS growth inhibition. 1.3% of 300,000 active. S. pyogenes SKKanGAS, kanamycin growth, BacTiter-Glo, 6 h. inhibition, % at 7.5 µM;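 active = mean replicate score, as percent of positive control median, at least 50; inconclusive = mean below 50 but one replicate at or above 50; inactive = mean and every replicate below 50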;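 also: strain carries kanamycin resistance gene driven by streptokinase promoter and grows in 40 µg/ml kanamycin; loss of luminescence reflects streptokinase promoter inhibition or plain growth inhibition; 0% = median of DMSO wells and 100% = positive control at its reference dose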
# Numbers without * were called inactive; ? = inconclusive; nt = no result given.
SMILES,IDE inh,IDE act,PP5 inh,Exocytosis inh,PP1 counter,SKKanGAS inh
O=C(CCC1CCCNC1)c1ccccc1 (centres undefined),-4,nt,1,nt,-1,-1
CC12CC3CC(C1)CC(C(=O)NNC(=O)c1ccncc1)(C3)C2,2,1,nt,-4,nt,nt
CCCn1c(C)cc(-c2csc(N)n2)c1C,1,7,4,2,7,5
CN(C)C(CNc1ccc(C(F)(F)F)cc1[N+](=O)[O-])c1ccccc1 (centres undefined),-1,-1,2,74*,8,4
CCCNC(=O)C1(C)CCCN(Cc2cccc(Oc3ccccc3)c2)C1 (centres undefined),nt,nt,nt,-5,nt,nt
O=C(O)CCCN1C(=O)/C(=C\C(Cl)=C\c2ccccc2)SC1=S,nt,3,nt,3,nt,65*
COc1ccccc1CNS(=O)(=O)c1ccc2c(c1)oc(=O)n2C,4,-1,1,0,1,-4
CCC(C)Sc1ccc(-c2nc3ccc(C)cn3c2NCc2ccccc2)cc1OC (centres undefined),4,7,7,8,12,53*
O=c1c2c(-c3ccccc3)csc2nc2c3ccccc3c(NCCN3CCOCC3)nn12,nt,18*,nt,67*,nt,6
COc1ccc(-c2cc3nc(C)cc(N4CCN(C(=O)c5cccnc5)CC4)n3n2)cc1,nt,nt,nt,-6,nt,nt
O=C(/C=C/c1ccccc1F)c1cccc([N+](=O)[O-])c1,5,-10,4,85*,2,9
Oc1ccc(Oc2ccc(Oc3ccc(O)cc3)cc2)cc1,3,-1,3,8,-1,67*
O=S(=O)(Nc1ccc(O)c(Sc2nc3ccccc3s2)c1)c1cccc2ccccc12,2,-2,3,6,6,81*
O=C(NCc1cccc(C(F)(F)F)c1)C1C(=O)Nc2ccccc2C(=O)N1C1CCCC1 (centres undefined),nt,nt,nt,23,nt,nt
CC(C)=CCc1c(-c2ccc(O)cc2O)oc2c3c(cc(O)c2c1=O)OC(C)(C)C=C3,3,nt,3,nt,-3,108*
Cc1ccc(Cl)cc1NC(=O)c1cc2ccccc2cc1O,3,-6,1,8,5,97*
N=C1S/C(=C\c2ccco2)C(=O)N1c1nccs1,5,2,2,-2,-3,81*
COc1ccc(N/C=C/C(=O)c2ccc(Cl)cc2)cc1,-3,0,1,-5,-2,7
COc1ccc(C(=O)/C(C#N)=N/Nc2cccc([N+](=O)[O-])c2)cc1,nt,0,nt,28,nt,51*
CC(C)C(NC(=O)C(c1ccccc1)c1ccccc1)c1nc2ccccc2[nH]1 (centres undefined),2,-1,0,7,10,79*
Oc1cccc(-c2sc3ccccc3c2-c2ccc(OCCN3CCCCC3)cc2)c1,nt,nt,nt,59*,nt,nt
CC1(O)C(=O)C=C2C=C(C3CC3)OC=C2C1=O (centres undefined),0,nt,3,nt,0,9
Cc1[nH]c2ccccc2c1C(c1ccccn1)c1c(C)[nH]c2ccccc12,4,0,6,-1,-2,72*
Cn1c(=O)c(C(=O)COC(=O)c2cc(-c3ccco3)nc3ccccc23)c(N)n(CC2CC2)c1=O,1,nt,4,nt,21*,36
CS/C(Nc1cc(Cl)ccc1Cl)=C(/C#N)C(=O)c1ccco1,-7,1,2,7,-1,54*
SMILES,IDE inh,IDE act,PP5 inh,Exocytosis inh,PP1 counter,SKKanGAS inh
COC(=O)/C=C1\SC(=Nc2ccc(OC)cc2)NC1=O,-4,1,-1,-5,-5,-20
CCOC(=O)/C(=C\c1ccc(N2CCC(c3ccccc3)=N2)cc1)C(C)=O,nt,-84,nt,0,nt,nt
CC(C)CC(NC(=O)C(NC(=O)C1OC2OC(C)(C)OC2C2OC(C)(C)OC12)C(C)C)C(=O)O (centres undefined),7,2,-1,-2,-2,-11
O=C(/C=C/c1ccco1)NC(=S)Nc1cc(-c2nc3ccccc3s2)ccc1Cl,-1,-5,1,-8,2,nt
Cc1nnc(NC(=O)C2CCCO2)s1 (centres undefined),-4,-3,5,1,-3,-10
COc1cccc(CNC(=O)c2ccc(COc3ccccc3)cc2)c1,4,1,5,7,-2,2
